Experimental findings from the supplement of paper PMC11219838 are described below.

A number with no mark means an inactive call.

What all share (details): 60 µM; 5 days; temperature: 20 °C
The subject of test [1] is Meloidogyne hapla J2. The experiment in a line: proportion of mobile M. hapla J2 relative to DMSO control (fraction of DMSO control); higher = more viable, less nematicidal, active = 0.7 or less. The essentials:
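Compound was pinned to 60 µM final (0.6% v/v DMSO) into 96-well wells, each holding about 25 M. hapla J2 in distilled water. Plates were sealed and shaken for 5 days at 20 °C and 200 rpm, then given 2 µL 1 M NaOH per well. Microscopic mobility scores were normalised to the mean of the plate's own DMSO wells, eight per plate, with two biological replicates averaged.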

Test [2] concerns Caenorhabditis elegans dauer (daf-2(e1370)). As to the kind of experiment: proportion of mobile C. elegans dauer larvae relative to DMSO control (fraction of DMSO control); higher = more viable, less nematicidal, active = 0.63 or less; extreme values may be limits of the assay. The essentials:
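The proportion of mobile worms, relative to DMSO wells, was scored by dissection microscope and averaged over two biological replicates. Worms were C. elegans dauers, about 20 per well in liquid NGM in 96-well plates, generated from synchronized larvae on MYOB plates with E. coli OP50 at 25 °C for 48 h. They were treated with compound pinned to 60 µM final (0.6% v/v DMSO) and kept in sealed plates shaken at 200 rpm for 5 days at 20 °C.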

Test [3] concerns Ditylenchus dipsaci. The experiment in a line: proportion of mobile D. dipsaci (mixed stage) relative to DMSO control (fraction of DMSO control); higher = more viable, less nematicidal, active = 0.86 or less; extreme values may be limits of the assay. The essentials:
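Mobility values are relative to DMSO controls and are averages of two biological replicates. For each well of a 96-well plate, about 20 D. dipsaci worms, grown on pea plants in Gamborg B-5 agar and funnel-extracted into water, were dispensed in distilled water. Plates received pinned compound at 60 µM final with 0.6% v/v DMSO and were sealed and shaken at 200 rpm for 5 days at 20 °C before 2 µL 1 M NaOH was added and mobile worms were scored by microscope.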

`CCN(CC)C(=O)CSc1nnc(-c2ccc(Br)cc2)o1`: the “proportion of mobile M. hapla J2” value in test [1] is 1.04. For the same compound, the “proportion of mobile C. elegans dauer larvae” value in test [2] is 1. Besides, the “proportion of mobile D. dipsaci” value in test [3] was 1.

As to `COc1cccc(OCc2nc(-c3cccc(C)c3)no2)c1`, the “proportion of mobile M. hapla J2” value in test [1] is 0.866. Also, the “proportion of mobile C. elegans dauer larvae” value in test [2] was 1. The “proportion of mobile D. dipsaci” value in test [3] was 1.

`COc1cccc(-c2noc(-c3ccc(C)cc3)n2)c1`: the “proportion of mobile M. hapla J2” value in test [1] is 0.948. Further, the “proportion of mobile C. elegans dauer larvae” value in test [2] was 0 (active). For the same compound, the “proportion of mobile D. dipsaci” value in test [3] is 1.

Regarding `O=C(CSc1nnc(-c2ccc(Br)cc2)o1)NC1CCCCC1`, in test [1], the “proportion of mobile M. hapla J2” value is 1.04. Besides, in test [2], the “proportion of mobile C. elegans dauer larvae” value was 1. For the same compound, the “proportion of mobile D. dipsaci” value in test [3] is 1.

Turning to `c1ccc2c(-c3nc(-c4ccncc4)no3)cccc2c1`, the “proportion of mobile M. hapla J2” value in test [1] was 0.917. The “proportion of mobile C. elegans dauer larvae” value in test [2] is 1. The “proportion of mobile D. dipsaci” value in test [3] is 1.

With `COc1ccc(-c2noc(COc3ccc(C)c(C)c3)n2)cc1`, in test [1], the “proportion of mobile M. hapla J2” value is 0.969. For the same compound, the “proportion of mobile C. elegans dauer larvae” value in test [2] is 1. The “proportion of mobile D. dipsaci” value in test [3] is 1.

With `Cc1cccc(-c2noc(-c3ccc(Cl)cc3)n2)c1`, the “proportion of mobile M. hapla J2” value in test [1] is 1.05. In addition, the “proportion of mobile C. elegans dauer larvae” value in test [2] was 1. Also, the “proportion of mobile D. dipsaci” value in test [3] was 1.

Regarding `COc1cccc(-c2noc(COc3cccc(C)c3C)n2)c1`, the “proportion of mobile M. hapla J2” value in test [1] is 1.04. Moreover, the “proportion of mobile C. elegans dauer larvae” value in test [2] was 1. In addition, the “proportion of mobile D. dipsaci” value in test [3] was 1.

Take `COc1cccc(-c2noc(-c3c(F)cccc3F)n2)c1`: in test [1], the “proportion of mobile M. hapla J2” value is 0.953. Also, the “proportion of mobile C. elegans dauer larvae” value in test [2] was 1. In test [3], the “proportion of mobile D. dipsaci” value is 1.

As for `CCN(CC)C(=O)CSc1nnc(-c2ccc(Cl)cc2Cl)o1`, the “proportion of mobile M. hapla J2” value in test [1] is 1.03. Further, the “proportion of mobile C. elegans dauer larvae” value in test [2] is 1. The “proportion of mobile D. dipsaci” value in test [3] is 1.

For the compound `O=C(CSc1nnc(-c2ccc(Cl)cc2Cl)o1)N1CCCCC1`, the “proportion of mobile M. hapla J2” value in test [1] is 0.934. The “proportion of mobile C. elegans dauer larvae” value in test [2] is 1. In test [3], the “proportion of mobile D. dipsaci” value was 1.

For the compound `COc1ccc(Cl)cc1-c1noc(-c2ccccc2C)n1`, the “proportion of mobile M. hapla J2” value in test [1] is 0.93. Besides, the “proportion of mobile C. elegans dauer larvae” value in test [2] was 1. In addition, the “proportion of mobile D. dipsaci” value in test [3] is 1.

On to `CCOc1ccc(-c2nc(-c3ccccc3C)no2)cc1`, for which the “proportion of mobile M. hapla J2” value in test [1] was 0.692 (active). The “proportion of mobile C. elegans dauer larvae” value in test [2] was 1. Also, the “proportion of mobile D. dipsaci” value in test [3] was 1.
